The OligoGym collection

molecular target: PKLR; assay: pooled miR-30 sensor sort-seq; sequence = guide strand; conditions: shRNA
Also: reference of the scale not given here.

Sequence	sensor-assay potency score (higher = more potent)
TCAATTTTGCTGATGATCTTGA	0.666
TAATTGGACACAGACTTTCAGG	-0.61
TGTGGCACAGACAACAGGCTTG	-0.0127
TTGATCATCTCCTTGAGGCGCT	1.07
TCGCTTGTCTCTGCCCTCGTTG	-1.2
TCGTGGTTCTCAATTTTGCTGA	-0.424
TAGATGACAGTTATAGTCTCAG	-0.0862
TAGCTCCTCAAACAGCTGCCGG	-1.23
ATGCTCTCCAGCATCTGTGTGG	-1.11

molecular target: PLA2G4A; assay: as above; conditions: shRNA

Sequence	sensor-assay potency score (higher = more potent)
TATCACATCAATGTTGTTCAGA	0.0915
TAGTTCTTCATTAATCTCCTCT	0.214
TATCTTTTAACTTTCTGTGGTG	-0.296
TTCTTCATTAATCTCCTCTGGC	-0.109
TTTAAAGACATAGCACTCCTTC	-0.0879
TTTGATAGTCACTTCCAGCATC	-0.254
TAAAGCTGAATCACTCACCAAG	-0.42
TTTGCTTCCAAATAAGTCGGGA	0.33
TGATTCATCATCACTGTCCGAG	0.0963
TAGTCAGTGAATAACATTCATA	-0.999
TTGTCTGAAAGTCTTCTCCTGA	0.182
TACAAGGTTGACATATACCAGG	-0.86
